The record followed here is the supplement of paper PMC13380429.

In assay [1] the test system is Vero E6 infected with SARS-CoV-2. In words: morphology score (similarity to uninfected cells); higher = more like uninfected cells. The following applies: 24 h.
Assay [2] shares this test system. In words: SARS-CoV-2 infection rate relative to infected DMSO; higher = more infection, active = 60 or less. The following applies: 24 h.

The compound `CCCSc1ccc2[nH]c(NC(=O)OC)nc2c1` [albendazole] (0.833333 µM) registered a morphology score in assay [1] of 0.0557. The SARS-CoV-2 infection rate in assay [2] was 98% (inactive).

`CCOC(=O)[C@@H](C)Oc1ccc(Oc2nc3ccc(Cl)cc3o2)cc1` [fenoxaprop-p-ethyl] (10 µM) gave a morphology score in assay [1] of -0.0825. Moreover, the SARS-CoV-2 infection rate in assay [2] was 106% (inactive).

In assay [1], `CCCC[C@@H](C=O)NC(=O)[C@H](CC(C)C)NC(=O)OCc1ccccc1` [calpeptin] (10 µM) returned a morphology score of 0.815. Besides, the SARS-CoV-2 infection rate in assay [2] was 12.5% (active).

Turning to `CC1(C)N=C(N)N=C(N)N1OCCCOc1cc(Cl)c(Cl)cc1Cl` (10 µM), the morphology score in assay [1] turned out to be 0.205. Further, the SARS-CoV-2 infection rate in assay [2] is 89.5% (inactive).

Take `Cc1ccc(S(=O)(=O)NC(=O)NN2CC3CCCC3C2)cc1` (stereo not given) [gliclazide] (10 µM): the morphology score in assay [1] came to 0.0635. Also, in assay [2], the SARS-CoV-2 infection rate is 106% (inactive).

In assay [1], `Nc1ccc(S(=O)(=O)Nc2cnc3ccccc3n2)cc1` [sulfaquinoxaline] (10 µM) came in with a morphology score of 0.114. Also, in assay [2], the SARS-CoV-2 infection rate was 104% (inactive).

In assay [1], `CC(C)[C@@H](C(=O)Nc1nccs1)c1ccc(Cl)cc1` (10 µM) showed a morphology score of 0.0344. The SARS-CoV-2 infection rate in assay [2] was 98.5% (inactive).

As to `CCCCOc1ccc(C(=O)Nc2ccc(F)cc2F)cc1` (10 µM), in assay [1], the morphology score came to 0.18. Moreover, in assay [2], the SARS-CoV-2 infection rate is 106% (inactive).

In the case of `Cc1ccc(NC(=O)CCCCCC(=O)Nc2ccccc2N)cc1` (0.833333 µM), the morphology score in assay [1] was -0.0538. For the same compound, in assay [2], the SARS-CoV-2 infection rate is 103% (inactive).

As for `N#Cc1c(-c2ccccc2)cc(-c2cc(Br)ccc2O)[nH]c1=O` (10 µM), the morphology score in assay [1] is 0.048. Further, the SARS-CoV-2 infection rate in assay [2] is 110% (inactive).

Regarding `Cc1cc(C)c(NC(=O)N(Cc2ccc3c(c2)Cc2ccccc2-3)C2CCCCCC2)c(C)c1` (10 µM), the morphology score in assay [1] was -0.179. Besides, the SARS-CoV-2 infection rate in assay [2] is 106% (inactive).

On to `CC(C)(C)OC(=O)N[C@H]1CCCCC/C=C\[C@@H]2C[C@@]2(C(=O)NS(=O)(=O)C2CC2)NC(=O)[C@@H]2C[C@@H](OC(=O)N3Cc4cccc(F)c4C3)CN2C1=O` [danoprevir] (10 µM), for which, in assay [1], the morphology score is -0.0154. Moreover, the SARS-CoV-2 infection rate in assay [2] is 114% (inactive).

In turn, `N[C@@H](CC(=O)Nc1ccc(Oc2cc(F)c(F)cc2Br)cc1)C(=O)O` (10 µM) came in with a morphology score in assay [1] of 0.233. In addition, in assay [2], the SARS-CoV-2 infection rate is 98% (inactive).

As for `Nc1c(Br)cc(Br)cc1CN[C@H]1CC[C@H](O)CC1` [ambroxol] (10 µM), the morphology score in assay [1] was -0.155. In addition, in assay [2], the SARS-CoV-2 infection rate was 114% (inactive).

In assay [1], `CCCCN(CCCC)CCC(O)c1cc2c(Cl)cc(Cl)cc2c2cc(C(F)(F)F)ccc12` (stereo not given) [halofantrine] (10 µM) showed a morphology score of 0.406. Further, the SARS-CoV-2 infection rate in assay [2] was 79.5% (inactive).

In assay [1], `CCOc1ccccc1C(N)=O` [ethenzamide] (10 µM) had a morphology score of -0.0139. Also, the SARS-CoV-2 infection rate in assay [2] is 118% (inactive).

As to `O=C(NCc1ccc(Oc2ccccc2)cc1)c1nc(-c2cc(Br)c(O)c(Br)c2)no1` (0.833333 µM), the morphology score in assay [1] was 0.0493. For the same compound, the SARS-CoV-2 infection rate in assay [2] was 100% (inactive).

`COC(=O)Nc1nc2cc([S+]([O-])c3ccccc3)ccc2[nH]1` (stereo not given) [oxfendazole] (10 µM) returned a morphology score in assay [1] of 0.15. Further, the SARS-CoV-2 infection rate in assay [2] was 101% (inactive).

In turn, `Cc1nc(C#Cc2ccnc(Cl)c2)c(C)n1-c1ccc(F)cc1` [basimglurant] (10 µM) had a morphology score in assay [1] of 0.114. Besides, in assay [2], the SARS-CoV-2 infection rate is 112% (inactive).

For the compound `CO[C@H]1/C=C/O[C@@]2(C)Oc3c(C)c(O)c4c(O)c(c5c(nc6cc(C)ccn65)c4c3C2=O)NC(=O)/C(C)=C\C=C\[C@H](C)[C@H](O)[C@@H](C)[C@@H](O)[C@@H](C)[C@H](OC(C)=O)[C@@H]1C` [rifaximin] (10 µM), in assay [1], the morphology score is 0.0779. Moreover, the SARS-CoV-2 infection rate in assay [2] was 108% (inactive).

For the compound `O=C(O)c1ccc2cc(-c3ccc(O)c(C45CC6CC(CC(C6)C4)C5)c3)ccc2c1` (0.833333 µM), the morphology score in assay [1] was 0.226. In addition, the SARS-CoV-2 infection rate in assay [2] was 87.5% (inactive).

Turning to `C[C@]12C=CC(=O)C=C1CC[C@@H]1[C@@H]2[C@@H](O)C[C@@]2(C)[C@H]1CC[C@]2(O)C(=O)COP(=O)(O)O` [prednisolone-sodium-phosphate] (10 µM), the morphology score in assay [1] was -0.0179. The SARS-CoV-2 infection rate in assay [2] is 93.5% (inactive).

The compound `CO[C@H]1CC[C@H](N2C(=O)CNc3ncc(-c4ccc(C(C)(C)O)nc4)nc32)CC1` (0.833333 µM) gave a morphology score in assay [1] of 0.21. Further, the SARS-CoV-2 infection rate in assay [2] was 82.5% (inactive).

For the compound `C=CCNc1nc(NCC=C)nc(N2CCN(C(c3ccc(F)cc3)c3ccc(F)cc3)CC2)n1` [almitrine] (10 µM), the morphology score in assay [1] is 0.136. In addition, the SARS-CoV-2 infection rate in assay [2] is 101% (inactive).

For `O=[N+]([O-])c1cc2nc(O)c(O)nc2cc1[N+](=O)[O-]` (10 µM), in assay [1], the morphology score came to 0.165. Also, in assay [2], the SARS-CoV-2 infection rate was 100% (inactive).

Take `Cn1cc(-c2ccncc2)c(-c2ccc(OCc3ccc4ccccc4n3)cc2)n1` (10 µM): the morphology score in assay [1] amounted to 0.927. In addition, the SARS-CoV-2 infection rate in assay [2] was 8% (active).

As for `COC(=O)[C@@H]1[C@H]2C[C@H]3c4[nH]c5ccccc5c4CCN3C[C@@H]2CC[C@@H]1O` [yohimbine] (10 µM), the morphology score in assay [1] is 0.0665. In assay [2], the SARS-CoV-2 infection rate was 109% (inactive).

On to `CN(C)CCCSC(=N)N` [dimaprit] (10 µM), for which the morphology score in assay [1] was determined as 0.245. Besides, the SARS-CoV-2 infection rate in assay [2] is 94.5% (inactive).

`C[N+](C)(C)CC[N+]1(C)Cc2c(Cl)c(Cl)c(Cl)c(Cl)c2C1` [chlorisondamine-diiodide] (10 µM) came in with a morphology score in assay [1] of 0.224. The SARS-CoV-2 infection rate in assay [2] is 90.5% (inactive).

Take `CN1CC(O)C2=C/C(=N/NC(N)=O)C(=O)C=C21` (stereo not given) [carbazochrome] (10 µM): the morphology score in assay [1] came out at 0.0013. Also, the SARS-CoV-2 infection rate in assay [2] is 113% (inactive).
